Measured values: ChEMBL document CHEMBL1961873, “Compounds: GSK PKIS; Assays: Nanosyn kinase panel” (2012)

Key:
[1] = target: Serine/threonine-protein kinase 26 (Homo sapiens) (UniProt Q9P289); conditions: at 1 µM;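 note: mean inhibition of MST4 kinase activity, reported from the GSK PKIS inhibitor-set screening panel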
[2] = target: Serine/threonine-protein kinase PAK 1 (Homo sapiens) (UniProt Q13153); conditions: at 0.1 µM
[3] = target: Serine/threonine-protein kinase PAK 1 (Homo sapiens) (UniProt Q13153); conditions: at 1 µM
[4] = target: Serine/threonine-protein kinase PAK 2 (Homo sapiens) (UniProt Q13177); conditions: at 0.1 µM
[5] = target: Serine/threonine-protein kinase PAK 2 (Homo sapiens) (UniProt Q13177); conditions: at 1 µM
[6] = target: Serine/threonine-protein kinase PAK 3 (Homo sapiens) (UniProt O75914); conditions: at 1 µM
[7] = target: Serine/threonine-protein kinase PAK 5 (Homo sapiens) (UniProt Q9P286); conditions: at 1 µM
[8] = target: Serine/threonine-protein kinase PAK 6 (Homo sapiens) (UniProt Q9NQU5); conditions: at 0.1 µM
[9] = test system: Tyrosine-protein kinase ABL1 (Homo sapiens), P00519 [E255K]; conditions: at 0.1 µM
[10] = test system: Tyrosine-protein kinase ABL1 (Homo sapiens), P00519 [E255K]; conditions: at 1 µM
[11] = test system: Tyrosine-protein kinase ABL1 (Homo sapiens), P00519 [H396P]; conditions: at 0.1 µM
[12] = test system: Tyrosine-protein kinase ABL1 (Homo sapiens), P00519 [H396P]; conditions: at 1 µM
[13] = test system: Tyrosine-protein kinase ABL1 (Homo sapiens), P00519 [M351T]; conditions: at 0.1 µM
[14] = test system: Tyrosine-protein kinase ABL1 (Homo sapiens), P00519 [M351T]; conditions: at 1 µM
[15] = test system: Tyrosine-protein kinase ABL1 (Homo sapiens), P00519 [Q252H]; conditions: at 0.1 µM
[16] = test system: Tyrosine-protein kinase ABL1 (Homo sapiens), P00519 [Q252H]; conditions: at 1 µM
[17] = test system: Tyrosine-protein kinase ABL1 (Homo sapiens), P00519 [T315I]; conditions: at 0.1 µM
[18] = target: Serine/threonine-protein kinase PAK 3 (Homo sapiens) (UniProt O75914); conditions: at 0.1 µM
[19] = target: Serine/threonine-protein kinase PAK 5 (Homo sapiens) (UniProt Q9P286); conditions: at 0.1 µM
[20] = target: Serine/threonine-protein kinase PAK 6 (Homo sapiens) (UniProt Q9NQU5); conditions: at 1 µM

Sequence of Serine/threonine-protein kinase PAK 3 (Homo sapiens) (O75914 whole entry, looked up): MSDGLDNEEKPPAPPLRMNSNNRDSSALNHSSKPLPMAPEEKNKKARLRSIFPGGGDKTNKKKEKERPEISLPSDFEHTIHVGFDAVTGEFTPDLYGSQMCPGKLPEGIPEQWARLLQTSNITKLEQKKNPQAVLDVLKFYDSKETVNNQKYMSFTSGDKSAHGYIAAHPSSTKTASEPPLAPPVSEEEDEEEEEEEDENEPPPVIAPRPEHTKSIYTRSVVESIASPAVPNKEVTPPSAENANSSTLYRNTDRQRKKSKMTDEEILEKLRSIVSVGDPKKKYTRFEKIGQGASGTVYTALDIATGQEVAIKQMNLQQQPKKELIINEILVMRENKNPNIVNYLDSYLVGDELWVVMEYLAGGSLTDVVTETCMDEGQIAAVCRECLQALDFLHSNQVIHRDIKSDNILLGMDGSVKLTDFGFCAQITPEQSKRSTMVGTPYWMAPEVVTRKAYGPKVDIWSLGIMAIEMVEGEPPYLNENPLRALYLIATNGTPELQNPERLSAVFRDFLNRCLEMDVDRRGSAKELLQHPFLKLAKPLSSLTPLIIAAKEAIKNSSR
Sequence of Serine/threonine-protein kinase PAK 6 (Homo sapiens) (Q9NQU5 whole entry, looked up): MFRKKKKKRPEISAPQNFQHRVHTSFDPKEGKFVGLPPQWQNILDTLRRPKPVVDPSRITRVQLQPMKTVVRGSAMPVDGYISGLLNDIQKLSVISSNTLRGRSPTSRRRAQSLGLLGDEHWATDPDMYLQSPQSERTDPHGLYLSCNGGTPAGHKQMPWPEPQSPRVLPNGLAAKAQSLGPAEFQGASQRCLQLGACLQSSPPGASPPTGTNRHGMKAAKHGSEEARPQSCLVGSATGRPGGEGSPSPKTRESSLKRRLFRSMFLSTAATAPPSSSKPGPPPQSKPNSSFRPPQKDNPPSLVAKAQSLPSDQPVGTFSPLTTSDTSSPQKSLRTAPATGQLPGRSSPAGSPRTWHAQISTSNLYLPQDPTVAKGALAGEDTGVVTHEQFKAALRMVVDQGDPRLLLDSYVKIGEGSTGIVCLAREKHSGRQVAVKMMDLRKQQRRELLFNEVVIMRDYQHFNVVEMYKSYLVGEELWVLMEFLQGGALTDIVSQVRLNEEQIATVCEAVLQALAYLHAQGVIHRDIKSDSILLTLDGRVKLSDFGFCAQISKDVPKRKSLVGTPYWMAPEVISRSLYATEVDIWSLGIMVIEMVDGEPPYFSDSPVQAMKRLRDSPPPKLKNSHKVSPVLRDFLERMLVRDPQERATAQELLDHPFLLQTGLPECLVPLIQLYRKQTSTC
Sequence of Serine/threonine-protein kinase 26 (Homo sapiens) (Q9P289 2-416 limits assumed): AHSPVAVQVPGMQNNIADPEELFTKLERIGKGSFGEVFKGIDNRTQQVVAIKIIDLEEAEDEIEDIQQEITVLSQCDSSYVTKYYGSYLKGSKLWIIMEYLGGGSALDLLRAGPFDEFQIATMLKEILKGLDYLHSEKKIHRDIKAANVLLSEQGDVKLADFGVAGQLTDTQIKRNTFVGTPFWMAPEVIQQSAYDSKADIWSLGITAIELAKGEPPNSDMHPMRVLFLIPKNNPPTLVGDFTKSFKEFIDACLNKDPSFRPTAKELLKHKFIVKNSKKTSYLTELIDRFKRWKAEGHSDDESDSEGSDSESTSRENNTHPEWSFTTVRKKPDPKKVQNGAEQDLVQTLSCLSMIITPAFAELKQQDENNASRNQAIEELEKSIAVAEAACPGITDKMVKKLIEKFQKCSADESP
Sequence of Serine/threonine-protein kinase PAK 2 (Homo sapiens) (Q13177 whole entry): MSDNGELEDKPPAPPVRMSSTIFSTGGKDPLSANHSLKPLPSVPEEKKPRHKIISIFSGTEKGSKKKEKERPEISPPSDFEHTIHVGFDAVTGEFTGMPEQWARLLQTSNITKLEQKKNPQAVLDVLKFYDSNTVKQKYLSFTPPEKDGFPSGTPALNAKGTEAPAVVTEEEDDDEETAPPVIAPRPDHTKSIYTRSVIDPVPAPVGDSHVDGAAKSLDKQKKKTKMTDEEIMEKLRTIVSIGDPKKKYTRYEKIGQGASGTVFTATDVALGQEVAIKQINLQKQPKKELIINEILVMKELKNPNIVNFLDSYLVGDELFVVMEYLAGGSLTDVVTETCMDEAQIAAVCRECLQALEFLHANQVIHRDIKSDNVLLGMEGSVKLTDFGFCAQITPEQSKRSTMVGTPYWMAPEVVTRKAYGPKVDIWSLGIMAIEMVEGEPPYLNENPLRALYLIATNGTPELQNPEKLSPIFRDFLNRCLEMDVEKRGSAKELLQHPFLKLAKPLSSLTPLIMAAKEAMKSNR
Sequence of Serine/threonine-protein kinase PAK 5 (Homo sapiens) (Q9P286 whole entry, looked up): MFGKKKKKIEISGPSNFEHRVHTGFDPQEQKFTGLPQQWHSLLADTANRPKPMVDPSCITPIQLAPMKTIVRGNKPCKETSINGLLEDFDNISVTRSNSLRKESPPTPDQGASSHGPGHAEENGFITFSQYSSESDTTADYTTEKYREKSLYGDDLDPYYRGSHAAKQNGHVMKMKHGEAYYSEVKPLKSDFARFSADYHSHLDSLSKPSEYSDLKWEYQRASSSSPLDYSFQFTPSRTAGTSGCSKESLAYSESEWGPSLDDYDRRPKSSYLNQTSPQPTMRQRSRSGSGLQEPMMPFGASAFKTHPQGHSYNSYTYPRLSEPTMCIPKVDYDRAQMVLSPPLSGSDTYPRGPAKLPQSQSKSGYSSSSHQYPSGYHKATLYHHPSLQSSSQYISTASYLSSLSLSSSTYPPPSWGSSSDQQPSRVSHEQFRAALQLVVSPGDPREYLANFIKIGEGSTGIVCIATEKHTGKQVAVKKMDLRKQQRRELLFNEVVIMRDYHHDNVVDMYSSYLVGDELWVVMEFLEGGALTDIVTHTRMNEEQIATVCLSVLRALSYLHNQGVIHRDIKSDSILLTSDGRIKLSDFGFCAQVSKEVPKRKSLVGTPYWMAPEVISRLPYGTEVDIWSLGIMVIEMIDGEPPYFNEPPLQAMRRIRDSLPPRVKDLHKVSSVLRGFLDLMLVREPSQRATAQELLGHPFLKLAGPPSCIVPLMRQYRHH
Sequence of Serine/threonine-protein kinase PAK 1 (Homo sapiens) (Q13153 whole entry): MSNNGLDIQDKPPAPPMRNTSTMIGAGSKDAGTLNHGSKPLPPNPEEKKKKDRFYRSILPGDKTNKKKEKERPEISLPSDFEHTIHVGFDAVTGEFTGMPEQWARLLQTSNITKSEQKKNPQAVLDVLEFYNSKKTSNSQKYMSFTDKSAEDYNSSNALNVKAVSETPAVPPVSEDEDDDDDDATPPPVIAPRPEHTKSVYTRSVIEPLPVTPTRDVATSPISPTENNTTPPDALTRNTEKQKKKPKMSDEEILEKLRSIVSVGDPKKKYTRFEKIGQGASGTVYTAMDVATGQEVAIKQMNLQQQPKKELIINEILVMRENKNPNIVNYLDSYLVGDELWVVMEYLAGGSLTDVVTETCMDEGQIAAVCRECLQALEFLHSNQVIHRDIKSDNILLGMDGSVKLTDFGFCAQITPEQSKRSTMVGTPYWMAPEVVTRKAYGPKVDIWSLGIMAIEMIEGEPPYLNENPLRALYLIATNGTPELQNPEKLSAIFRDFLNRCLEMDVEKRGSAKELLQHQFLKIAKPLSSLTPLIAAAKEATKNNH

| Compound | inhibition [1] [%] | inhibition [2] [%] | inhibition [3] [%] | inhibition [4] [%] | inhibition [5] [%] | inhibition [6] [%] | inhibition [7] [%] | inhibition [8] [%] | inhibition [9] [%] | inhibition [10] [%] | inhibition [11] [%] | inhibition [12] [%] | inhibition [13] [%] | inhibition [14] [%] | inhibition [15] [%] | inhibition [16] [%] | inhibition [17] [%] | inhibition [18] [%] | inhibition [19] [%] | inhibition [20] [%] |
| --- | --- | --- | --- | --- | --- | --- | --- | --- | --- | --- | --- | --- | --- | --- | --- | --- | --- | --- | --- | --- |
| Fc1cccc(COc2ccc(Nc3ncnc4cc(-c5ccc[nH]5)sc34)cc2Cl)c1 | 3.26 | 5.46 | 5.78 | -0.06 | -0.55 | 1.96 | -0.78 | -2.21 | 1.82 | 7.42 | 3.38 | 5.8 | 0.9 | 5.26 | 2.05 | 6.45 | 0.63 | – | – | – |
| CN1CCC(C(=O)Nc2n[nH]c3nnc(-c4ccccc4)cc23)CC1 | 1.63 | 10.6 | 7.32 | 1.19 | 2.25 | 6.46 | 6.52 | – | 1.81 | 6.11 | 4.23 | 4.8 | 2.25 | 1.61 | 3.6 | 3.36 | 3.4 | 5.86 | 3.31 | -6.17 |
| CN(C)c1cc2c(Nc3ccc4nc(Cc5ccccc5)[nH]c4c3)ncnc2cn1 | -0.63 | 8.36 | 8.45 | 2.07 | 1.52 | 7.25 | -7.55 | 7.15 | 3 | 2.89 | 6.52 | 4.37 | 2.81 | 3.14 | 6.01 | 5.74 | 5.24 | 6.44 | 9.58 | -5.69 |
| COc1cc(C)c(NC(=O)CN(C)C)cc1Nc1nc(Nc2cccc(F)c2C(N)=O)c2cc[nH]c2n1 | -2.75 | 2.74 | 3.36 | 1.54 | 1.5 | 2.37 | -5.11 | 5.11 | 1.11 | 0.03 | 2.73 | -1.28 | 1.99 | -1.18 | 2.21 | -0.29 | 1.45 | 1.84 | -4.59 | -2.96 |
| NC(=O)c1cccc(Nc2nccc(Nc3cccc4[nH]ncc34)n2)c1 | 2.8 | -5.7 | -0.69 | -3.16 | -0.55 | -3.07 | 13.4 | 3.11 | 76.9 | 95.5 | 82.2 | 96.7 | 77.9 | 95.7 | 73.5 | 95.4 | 3.14 | -3.68 | -1.09 | 0.17 |
